# Assay results: PubChem BioAssay (NCATS)
# Inconclusive results are not listed. Entries that show only a call come without a potency. Calls of active or inactive are those of the source. Calls follow the shape of the dose curve; as a rule, active = well fitted curve in the direction sought with a large enough effect; inconclusive = small, poorly fitted or top-dose-only effect, or another doubt; inactive = no such curve, though single readings can be large; an effect the other way counts as inactive or inconclusive.
# Target: Voltage-gated inwardly rectifying potassium channel KCNH2 (Homo sapiens) (UniProt Q12809)
# Sequence (Q12809 whole entry, looked up): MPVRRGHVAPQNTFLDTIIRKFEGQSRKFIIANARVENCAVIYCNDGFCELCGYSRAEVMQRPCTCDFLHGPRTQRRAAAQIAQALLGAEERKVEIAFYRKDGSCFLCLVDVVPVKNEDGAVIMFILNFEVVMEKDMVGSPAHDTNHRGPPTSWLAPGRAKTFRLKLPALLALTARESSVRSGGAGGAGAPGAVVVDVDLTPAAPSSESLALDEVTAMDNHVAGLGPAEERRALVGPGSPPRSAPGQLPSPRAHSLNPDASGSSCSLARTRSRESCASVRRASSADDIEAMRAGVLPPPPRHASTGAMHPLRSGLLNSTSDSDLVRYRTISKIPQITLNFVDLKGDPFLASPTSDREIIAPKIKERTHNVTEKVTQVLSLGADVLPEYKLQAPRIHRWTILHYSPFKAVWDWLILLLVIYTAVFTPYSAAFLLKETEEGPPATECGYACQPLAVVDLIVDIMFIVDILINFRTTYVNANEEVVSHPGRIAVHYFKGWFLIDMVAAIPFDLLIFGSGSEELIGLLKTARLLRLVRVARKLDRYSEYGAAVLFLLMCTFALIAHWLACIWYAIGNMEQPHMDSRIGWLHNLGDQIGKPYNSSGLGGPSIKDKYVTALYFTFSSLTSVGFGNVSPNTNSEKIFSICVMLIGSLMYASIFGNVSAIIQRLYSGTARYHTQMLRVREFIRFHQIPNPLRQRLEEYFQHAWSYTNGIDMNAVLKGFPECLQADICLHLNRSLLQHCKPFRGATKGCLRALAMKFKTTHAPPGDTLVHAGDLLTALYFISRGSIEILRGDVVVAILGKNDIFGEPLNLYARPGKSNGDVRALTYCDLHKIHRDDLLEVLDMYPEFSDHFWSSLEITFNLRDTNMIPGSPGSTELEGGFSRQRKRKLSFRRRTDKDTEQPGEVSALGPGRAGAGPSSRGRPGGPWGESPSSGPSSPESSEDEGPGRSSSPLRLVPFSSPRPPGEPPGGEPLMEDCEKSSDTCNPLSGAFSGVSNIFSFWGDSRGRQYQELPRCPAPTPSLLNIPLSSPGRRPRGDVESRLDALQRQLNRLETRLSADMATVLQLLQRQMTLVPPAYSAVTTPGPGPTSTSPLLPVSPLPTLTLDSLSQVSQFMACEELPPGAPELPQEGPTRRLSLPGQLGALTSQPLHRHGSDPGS
# Assay: qHTS Assay for Small Molecule Inhibitors of the Human hERG Channel Activity (AID 588834);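 also: lower thallium flux fluorescence means stronger hERG block; nearly all actives have a fitted effect of over 50% in size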
# Conditions: U2OS BacMam hERG, FluxOR thallium flux fluorescence; series mostly up to 46.1 µM
# Method in brief: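 U2OS cells transduced with hERG via BacMam (MOI ~100), plated 2000/well, loaded with FluxOR thallium dye, compound ~10 min, then stimulation buffer; fluorescence decrease read kinetically; AC50 from Hill fits.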
# Potency is read from the fitted curve at half-maximal effect.
row,SMILES,Potency
1,CCN(CCO)CCCC(C)Nc1ccnc2cc(Cl)ccc12 (stereo not drawn),inactive
2,COC(=O)C1=C(C)NC(C)=C(C(=O)OCCCN2CCC(c3ccccc3)(c3ccccc3)CC2)C1c1cccc([N+](=O)[O-])c1 (stereo not drawn),2000 nM (active)
3,CCCOc1ccc2nc(NC(=O)OC)[nH]c2c1,inactive
4,Cc1c(C(=O)NN2CCCCC2)nn(-c2ccc(Cl)cc2Cl)c1-c1ccc(Cl)cc1,2820 nM (active)
5,O=C(O)c1cc(=O)c2c(OCC(O)COc3cccc4oc(C(=O)O)cc(=O)c34)cccc2o1,inactive
6,C[C@]12CCC(=O)C=C1CC[C@@H]1[C@H]2[C@@H](O)C[C@@]2(C)[C@H]1CC[C@]2(O)C(=O)CO,inactive
7,CN1C(C(=O)Nc2ccccn2)=C(O)c2sccc2S1(=O)=O,inactive
8,O=C(CS(=O)Cc1ccco1)NCC=CCOc1cc(CN2CCCCC2)ccn1 (stereo not drawn),inactive
9,CCCCCCCCOc1ccccc1C(=O)Nc1ccc(C(=O)OCC[N+](C)(CC)CC)cc1,inactive
10,CCN(CC)CCOc1ccc(Cc2ccccc2)cc1,5010 nM (active)
11,COc1ccc(C2(C#N)CCC(C(=O)O)CC2)cc1OC1CCCC1 (stereo not drawn),inactive
12,Nc1cccc2c1CN(C1CCC(=O)NC1=O)C2=O (stereo not drawn),inactive
13,O=P(O)(O)C(O)(Cn1ccnc1)P(=O)(O)O,inactive
14,O=C(NCCO[N+](=O)[O-])c1cccnc1,inactive
15,CC1=C(C)C(=O)C(C(CCCCCC(=O)O)c2ccccc2)=C(C)C1=O (stereo not drawn),inactive
16,C[Se]CCC(N)C(=O)O (stereo not drawn),inactive
17,Cc1cc(C2CCCCC2)n(O)c(=O)c1,inactive
18,Cc1ncc([N+](=O)[O-])n1CC(C)O (stereo not drawn),inactive

# Target: Luciferin 4-monooxygenase (Photinus pyralis) (UniProt P08659)
# Sequence (P08659 whole entry, looked up): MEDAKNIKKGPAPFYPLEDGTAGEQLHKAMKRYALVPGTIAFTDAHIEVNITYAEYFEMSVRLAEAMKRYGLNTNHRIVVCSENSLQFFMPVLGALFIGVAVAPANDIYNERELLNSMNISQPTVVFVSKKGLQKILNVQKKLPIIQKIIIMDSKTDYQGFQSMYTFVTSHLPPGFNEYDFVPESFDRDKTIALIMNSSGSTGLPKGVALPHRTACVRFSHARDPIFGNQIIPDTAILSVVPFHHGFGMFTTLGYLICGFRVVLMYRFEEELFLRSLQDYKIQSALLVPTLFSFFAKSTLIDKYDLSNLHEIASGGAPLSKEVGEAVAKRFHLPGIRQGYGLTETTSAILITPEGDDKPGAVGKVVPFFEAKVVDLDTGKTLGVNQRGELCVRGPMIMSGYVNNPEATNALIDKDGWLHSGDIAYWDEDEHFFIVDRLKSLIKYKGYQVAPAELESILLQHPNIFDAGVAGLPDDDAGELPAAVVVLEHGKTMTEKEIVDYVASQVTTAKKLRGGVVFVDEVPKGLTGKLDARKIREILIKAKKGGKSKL
# Assay: Biochemical firefly luciferase enzyme assay for NPC (AID 624030); also: nearly all actives have a fitted effect of over 70% in size
# Conditions: purified P. pyralis luciferase, luminescence, 5 min; series mostly up to 58.6 µM
# Method in brief: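 Purified P. pyralis luciferase at 10 nM in 50 mM Tris Acetate (final), luminescence read within 5 minutes of enzyme addition to compounds. Activity normalised to PTC124 versus DMSO; concentration-response curves classed by r2, magnitude and activity.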
row,SMILES,Potency
1,O=C(OC1C[C@H]2CC[C@@H](C1)[N+]21CCCC1)C(O)(c1ccccc1)c1ccccc1 (stereo partly drawn),inactive
2,N=C(N)c1ccc2cc(OC(=O)c3ccc(N=C(N)N)cc3)ccc2c1,inactive
3,CC(S)C(=O)NCC(=O)O (stereo not drawn),inactive
4,CC[C@]1(O)C[C@H]2CN(CCc3c([nH]c4ccccc34)[C@@](C(=O)OC)(c3cc4c(cc3OC)N(C=O)[C@H]3[C@@](O)(C(=O)OC)[C@H](OC(C)=O)[C@]5(CC)C=CCN6CC[C@]43[C@@H]65)C2)C1,inactive
5,CCOC(=O)c1c(C)n(C)c2ccc(O)cc12,inactive
6,O=C(O)c1cccc(-c2noc(-c3ccccc3F)n2)c1,7.2 nM (active)
7,CC(C)[C@H](N)C(=O)OCCOCn1cnc2c(=O)[nH]c(N)nc21,inactive
8,O=C(O)c1cn(-c2ccc(F)cc2)c2cc(N3CCNCC3)c(F)cc2c1=O,inactive
9,CCCCCCCCCCCCCCCCCCCCCCO,inactive
10,CCOc1cc(CC(=O)N[C@@H](CC(C)C)c2ccccc2N2CCCCC2)ccc1C(=O)O,inactive
11,O=C(NC(Cc1cc(=O)[nH]c2ccccc12)C(=O)O)c1ccc(Cl)cc1 (stereo not drawn),inactive
12,Cc1cc(=O)oc2cc(O)ccc12,inactive
13,CN(C)C(=O)COC(=O)Cc1ccc(OC(=O)c2ccc(N=C(N)N)cc2)cc1,inactive
14,Cc1cc2c(s1)Nc1ccccc1N=C2N1CCN(C)CC1,inactive
15,Nc1cc(C(Cl)=C(Cl)Cl)c(S(N)(=O)=O)cc1S(N)(=O)=O,inactive
16,N=C(N=C(N)N)N1CCOCC1,inactive
17,C[C@H](Cn1cnc2c(N)ncnc21)OCP(=O)(O)O,inactive
18,CCN(CCO)CCCC(C)Nc1ccnc2cc(Cl)ccc12 (stereo not drawn),inactive

row,SMILES,Potency
1,COC(=O)C1=C(C)NC(C)=C(C(=O)OCCCN2CCC(c3ccccc3)(c3ccccc3)CC2)C1c1cccc([N+](=O)[O-])c1 (stereo not drawn),inactive
2,CCCOc1ccc2nc(NC(=O)OC)[nH]c2c1,inactive
3,Cc1c(C(=O)NN2CCCCC2)nn(-c2ccc(Cl)cc2Cl)c1-c1ccc(Cl)cc1,inactive
4,O=C(O)c1cc(=O)c2c(OCC(O)COc3cccc4oc(C(=O)O)cc(=O)c34)cccc2o1,inactive
5,C[C@]12CCC(=O)C=C1CC[C@@H]1[C@H]2[C@@H](O)C[C@@]2(C)[C@H]1CC[C@]2(O)C(=O)CO,inactive
6,CN1C(C(=O)Nc2ccccn2)=C(O)c2sccc2S1(=O)=O,inactive
7,O=C(CS(=O)Cc1ccco1)NCC=CCOc1cc(CN2CCCCC2)ccn1 (stereo not drawn),inactive
8,CCCCCCCCOc1ccccc1C(=O)Nc1ccc(C(=O)OCC[N+](C)(CC)CC)cc1,inactive
9,CCN(CC)CCOc1ccc(Cc2ccccc2)cc1,inactive
10,COc1ccc(C2(C#N)CCC(C(=O)O)CC2)cc1OC1CCCC1 (stereo not drawn),inactive
11,Nc1cccc2c1CN(C1CCC(=O)NC1=O)C2=O (stereo not drawn),inactive
12,O=P(O)(O)C(O)(Cn1ccnc1)P(=O)(O)O,inactive
13,O=C(NCCO[N+](=O)[O-])c1cccnc1,inactive
14,CC1=C(C)C(=O)C(C(CCCCCC(=O)O)c2ccccc2)=C(C)C1=O (stereo not drawn),inactive
15,C[Se]CCC(N)C(=O)O (stereo not drawn),inactive
16,Cc1cc(C2CCCCC2)n(O)c(=O)c1,inactive
17,Cc1ncc([N+](=O)[O-])n1CC(C)O (stereo not drawn),inactive

# System: not listed separately
# Assay: S16 Schwann cell viability assay (CellTiter-Glo assay) (AID 624031); also: nearly all actives have a fitted effect of over 70% in size
# Conditions: S16 rat Schwann cells viability, 24 h; series mostly up to 57.5 µM
# Method in brief: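 This viability control uses native rat S16 Schwann cells grown in DMEM plus 10% FBS. After a 24 h compound treatment at 37 °C, CellTiter-Glo luminescence reports ATP content, scaled against DMSO-treated and cell-free wells.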
row,SMILES,Potency
1,O=C(OC1C[C@H]2CC[C@@H](C1)[N+]21CCCC1)C(O)(c1ccccc1)c1ccccc1 (stereo partly drawn),inactive
2,N=C(N)c1ccc2cc(OC(=O)c3ccc(N=C(N)N)cc3)ccc2c1,inactive
3,CC(S)C(=O)NCC(=O)O (stereo not drawn),inactive
4,CC[C@]1(O)C[C@H]2CN(CCc3c([nH]c4ccccc34)[C@@](C(=O)OC)(c3cc4c(cc3OC)N(C=O)[C@H]3[C@@](O)(C(=O)OC)[C@H](OC(C)=O)[C@]5(CC)C=CCN6CC[C@]43[C@@H]65)C2)C1,inactive
5,CCOC(=O)c1c(C)n(C)c2ccc(O)cc12,inactive
6,O=C(O)c1cccc(-c2noc(-c3ccccc3F)n2)c1,inactive
7,CC(C)[C@H](N)C(=O)OCCOCn1cnc2c(=O)[nH]c(N)nc21,inactive
8,O=C(O)c1cn(-c2ccc(F)cc2)c2cc(N3CCNCC3)c(F)cc2c1=O,inactive
9,CCCCCCCCCCCCCCCCCCCCCCO,inactive
10,CCOc1cc(CC(=O)N[C@@H](CC(C)C)c2ccccc2N2CCCCC2)ccc1C(=O)O,inactive
11,O=C(NC(Cc1cc(=O)[nH]c2ccccc12)C(=O)O)c1ccc(Cl)cc1 (stereo not drawn),inactive
12,Cc1cc(=O)oc2cc(O)ccc12,inactive
13,CN(C)C(=O)COC(=O)Cc1ccc(OC(=O)c2ccc(N=C(N)N)cc2)cc1,inactive
14,Cc1cc2c(s1)Nc1ccccc1N=C2N1CCN(C)CC1,inactive
15,Nc1cc(C(Cl)=C(Cl)Cl)c(S(N)(=O)=O)cc1S(N)(=O)=O,inactive
16,N=C(N=C(N)N)N1CCOCC1,inactive
17,C[C@H](Cn1cnc2c(N)ncnc21)OCP(=O)(O)O,inactive
18,CCN(CCO)CCCC(C)Nc1ccnc2cc(Cl)ccc12 (stereo not drawn),inactive

row,SMILES,Potency
1,COC(=O)C1=C(C)NC(C)=C(C(=O)OCCCN2CCC(c3ccccc3)(c3ccccc3)CC2)C1c1cccc([N+](=O)[O-])c1 (stereo not drawn),16100 nM (active)
2,CCCOc1ccc2nc(NC(=O)OC)[nH]c2c1,inactive
3,Cc1c(C(=O)NN2CCCCC2)nn(-c2ccc(Cl)cc2Cl)c1-c1ccc(Cl)cc1,inactive
4,O=C(O)c1cc(=O)c2c(OCC(O)COc3cccc4oc(C(=O)O)cc(=O)c34)cccc2o1,inactive
5,C[C@]12CCC(=O)C=C1CC[C@@H]1[C@H]2[C@@H](O)C[C@@]2(C)[C@H]1CC[C@]2(O)C(=O)CO,inactive
6,CN1C(C(=O)Nc2ccccn2)=C(O)c2sccc2S1(=O)=O,inactive
7,O=C(CS(=O)Cc1ccco1)NCC=CCOc1cc(CN2CCCCC2)ccn1 (stereo not drawn),inactive
8,CCCCCCCCOc1ccccc1C(=O)Nc1ccc(C(=O)OCC[N+](C)(CC)CC)cc1,inactive
9,CCN(CC)CCOc1ccc(Cc2ccccc2)cc1,inactive
10,COc1ccc(C2(C#N)CCC(C(=O)O)CC2)cc1OC1CCCC1 (stereo not drawn),inactive
11,Nc1cccc2c1CN(C1CCC(=O)NC1=O)C2=O (stereo not drawn),inactive
12,O=P(O)(O)C(O)(Cn1ccnc1)P(=O)(O)O,inactive
13,O=C(NCCO[N+](=O)[O-])c1cccnc1,inactive
14,CC1=C(C)C(=O)C(C(CCCCCC(=O)O)c2ccccc2)=C(C)C1=O (stereo not drawn),inactive
15,C[Se]CCC(N)C(=O)O (stereo not drawn),inactive
16,Cc1cc(C2CCCCC2)n(O)c(=O)c1,inactive
17,Cc1ncc([N+](=O)[O-])n1CC(C)O (stereo not drawn),inactive
